What all share (conditions): mRNA level, 48 h; actives raise or lower the signal
Read-out in assay [1]: Alkaline Phosphatase, Placental (ALPP) gene, ALPP (gene 250)
The assay can be described thus: LTEA_HepaRG_ALPP: Life Technologies and Expression Analysis (LTEA) Assay for Alkaline Phosphatase, Placental (ALPP) gene using HepaRG (AID 2283468).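 For AC50: differentiated human HepaRG liver cells in serum-free induction medium; ALPP transcript by TaqMan qRT-PCR normalized to ACTB GAPDH and POLR2A.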 Put shortly:
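HepaRG, 48 h plating then 48 h dosing, serum-free induction medium, 0.5% DMSO. 8 conc, half-log, max 100 uM, duplicates. Endpoint: ALPP transcript by qRT-PCR, housekeeping-normalized; gain or loss fitted vs DMSO.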

Read-out in assay [2]: Bcl-2 (BAD) gene, BAD (gene 572)
Put plainly: LTEA_HepaRG_BAD: Life Technologies and Expression Analysis (LTEA) Assay for Bcl-2 (BAD) gene using HepaRG (AID 2283469). Put shortly:
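HepaRG, 48 h exposure, 8-pt half-log curve from 100 uM in 0.5% DMSO, duplicates. Readout: TaqMan qRT-PCR for BAD mRNA, housekeeping-normalised (ACTB/GAPDH/POLR2A); gain or loss fitted against DMSO baseline.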

Read-out in assay [3]: Bcl-2 (BAX) gene, BAX (gene 581)
The assay can be described thus: LTEA_HepaRG_BAX: Life Technologies and Expression Analysis (LTEA) Assay for Bcl-2 (BAX) gene using HepaRG (AID 2283470). An outline of the steps:
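Human HepaRG cells treated in duplicate for 48 h across eight concentrations (max 100 uM, 0.5% DMSO); BAX expression measured by qRT-PCR.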

Read-out in assay [4]: adenosine kinase (ADK) gene, ADK (gene 132)
The assay can be described thus: LTEA_HepaRG_ADK: Life Technologies and Expression Analysis (LTEA) Assay for adenosine kinase (ADK) gene using HepaRG (AID 2283471). Put shortly: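 Differentiated HepaRG cells dosed 48 h in serum-free induction medium, 0.5% DMSO vehicle, eight half-log concentrations from 100 uM, in duplicate. ADK mRNA by TaqMan qRT-PCR normalised to ACTB, GAPDH, POLR2A; bidirectional fit versus DMSO.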

Read-out in assay [5]: Alpha-fetoprotein (AFP) gene, AFP (gene 174)
Put plainly: LTEA_HepaRG_AFP: Life Technologies and Expression Analysis (LTEA) Assay for Alpha-fetoprotein (AFP) gene using HepaRG (AID 2283472).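 For AC50: AFP transcript by TaqMan qRT-PCR normalized to ACTB GAPDH and POLR2A.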 An outline of the steps: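 Measures AFP mRNA change in HepaRG after 48 h chemical exposure (8 half-log concentrations, highest 100 uM, 0.5% DMSO). Fold change relative to DMSO, fitted in both directions.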

Read-out in a further assay: BCL2L11 (gene 10018)
The assay can be described thus: LTEA_HepaRG_BCL2L11: Life Technologies and Expression Analysis (LTEA) Assay for Bcl-2 (BCL2L11) gene using HepaRG (AID 2283473). An outline of the steps:
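Read-out is BCL2L11 transcript level by qRT-PCR, normalized to three housekeeping genes and fitted bidirectionally against 0.5% DMSO vehicle. HepaRG cells received chemicals for 48 h in serum-free induction medium, 100 uM down in half-log dilutions.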

Read-out in assay [6]: Apolipoprotein A-V (APOA5) gene, APOA5 (gene 116519)
The assay can be described thus: LTEA_HepaRG_APOA5: Life Technologies and Expression Analysis (LTEA) Assay for Apolipoprotein A-V (APOA5) gene using HepaRG (AID 2283474). Put shortly:
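Readout is APOA5 transcript level by qRT-PCR on Fluidigm dynamic arrays, normalized to three housekeeping genes. HepaRG cultures received chemicals for 48 h at up to 100 uM (half-log steps, 0.5% DMSO), with gain or loss scored relative to DMSO.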

Read-out in assay [7]: Apoptosis regulator Bcl-2 (Homo sapiens) (UniProt P10415)
The assay can be described thus: LTEA_HepaRG_BCL2: Life Technologies and Expression Analysis (LTEA) Assay for Bcl-2 gene using HepaRG (AID 2283475). An outline of the steps: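 Each chemical was tested in duplicate on HepaRG cultures held in serum-free induction medium for 48 h, highest concentration 100 uM with half-log dilutions. Transcript levels came from multiplexed qRT-PCR, normalised to housekeeping genes; activity was scored in either direction relative to DMSO.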

Read-out in assay [8]: Bcl-2 (BID) gene, BID (gene 637)
Put plainly: LTEA_HepaRG_BID: Life Technologies and Expression Analysis (LTEA) Assay for Bcl-2 (BID) gene using HepaRG (AID 2283476). An outline of the steps:
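Assay used HepaRG hepatic cells treated 48 h in serum-free medium with half-log dilutions from 100 uM. Endpoint: BID mRNA, qRT-PCR, normalized to ACTB/GAPDH/POLR2A.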

Read-out in assay [9]: Peroxisomal acyl-coenzyme A oxidase 1 (ACOX1) gene, ACOX1 (gene 51)
The assay can be described thus: LTEA_HepaRG_ACOX1: Life Technologies and Expression Analysis (LTEA) Assay for Peroxisomal acyl-coenzyme A oxidase 1 (ACOX1) gene using HepaRG (AID 2283467). Put shortly:
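HepaRG, 48 h chemical exposure, 8-pt half-log series from 100 uM top, 0.5% DMSO vehicle, duplicates. Readout: ACOX1 mRNA by Fluidigm qRT-PCR, housekeeping-normalized; bidirectional fit vs DMSO baseline.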

Calls of active or inactive are those of the source. Rule for the calls: active = hit-call score of the fitted dose curve at least 0.9, where 1 is the maximum; inactive = score below 0.9.

Sequence of Apoptosis regulator Bcl-2 (Homo sapiens) (P10415 whole entry, looked up): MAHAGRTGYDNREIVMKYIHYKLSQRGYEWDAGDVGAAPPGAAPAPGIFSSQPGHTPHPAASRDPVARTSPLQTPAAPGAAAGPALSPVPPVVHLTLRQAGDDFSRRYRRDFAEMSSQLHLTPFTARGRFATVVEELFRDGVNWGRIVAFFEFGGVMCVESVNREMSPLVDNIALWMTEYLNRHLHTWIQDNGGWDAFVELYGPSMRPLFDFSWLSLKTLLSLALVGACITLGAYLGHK

For the compound `CCCCCCCCCCO`, the result (in assay [1]; in [2]; in assay [3]; in assay [4]; in assay [5]; with BCL2L11 (gene 10018)) was inactive. Moreover, the call in assay [6], in assay [7] and in assay [8] was inactive.
In the case of `CCCCc1ccc2c(n1)[C@@H](c1ccc(OC)cc1C[C@H](C)C(=O)O)[C@H](C(=O)O)[C@H]2c1ccc2c(c1)OCO2`, the result (in assay [9]; in assay [1]; in assay [3]; in assay [4]; in assay [5]; in the assay with BCL2L11 (gene 10018)) was inactive. The compound was called inactive in assay [6] and in [8].
In the case of `CCCCCCCCCCCCCO`, the outcome (in assay [1]; in [2]; in assay [3]; in [4]; in assay [5]; with BCL2L11 (gene 10018)) was inactive. The outcome in assay [6] and in assay [8] was inactive.
For orientation: AC50 means the concentration at which the activity in the assay is half-maximal. For the compound `Nc1ccccc1N`, the AC50 in [9] was 62.3 µM (active); in [3], 40.6 µM (active); in assay [4] it was 85.7 µM (active); in [5], 72 µM (active); with BCL2L11 (gene 10018), 50 µM (active); in assay [6] it was 58.2 µM (active). The result in assay [1] and in assay [8] was inactive.
`CCCc1cc(=O)[nH]c(=S)[nH]1`: the call (in assay [1]; in assay [2]; in assay [3]; in assay [4]; in assay [5]; with BCL2L11 (gene 10018)) was inactive. The compound was classed as inactive in [6], in assay [7] and in [8].
In the case of `CCCCCCCCCCC`, the compound was classed as inactive (in [9]; in assay [1]; in assay [3]; in assay [4]; in assay [5]; with BCL2L11 (gene 10018)). The call in assay [6], in assay [7] and in assay [8] was inactive.
Take `CC(=O)Oc1ccccc1C(=O)O`: the result (in assay [9]; in [1]; in assay [3]; in [4]; in assay [5]; with BCL2L11 (gene 10018)) was inactive. The outcome in assay [7] and in assay [8] was inactive.
For the compound `CCCCCCCC=O`, the call (in assay [1]; in assay [2]; in assay [3]; in assay [4]; in assay [5]; with BCL2L11 (gene 10018)) was inactive. Further, the outcome in assay [6], in assay [7] and in assay [8] was inactive.
Regarding `O=c1[nH]cc(F)c(=O)[nH]1`, the call (in assay [9]; in [1]; in assay [3]; in assay [4]; in assay [5]; in the assay with BCL2L11 (gene 10018)) was inactive. Also, the compound was classed as inactive in [8]. The AC50 in assay [6] is 70.9 µM (active).
With `Nc1ccc2c(c1)C(=O)c1ccccc1C2=O`, the call (in assay [9]; in assay [1]; in [4]; with BCL2L11 (gene 10018); in [8]) was inactive. In addition, the AC50 in [3] was 15 µM (active); in [5], 22.8 µM (active); in [6], 5.42 µM (active).
With `Cc1cccc(C)c1O`, the outcome (in [9]; in assay [1]; in assay [3]; in assay [4]; in assay [5]; with BCL2L11 (gene 10018)) was inactive. The call in assay [7] and in assay [8] was inactive.
For the compound `Cc1ccc(C)c(O)c1C`, the compound was called inactive (in assay [9]; in assay [1]; in assay [3]; in assay [4]; in assay [5]; with BCL2L11 (gene 10018)). Besides, the result in [6] and in [8] was inactive.
With `Cc1cccc(Nc2cc(Cl)nc(SCC(=O)O)n2)c1C`, the compound was called inactive (in assay [1]; in assay [2]; in assay [3]; in assay [4]; in assay [5]; in the assay with BCL2L11 (gene 10018)). In addition, the AC50 in [8] is 0.276 µM (active).
As for `COc1ccc2c(c1)c(CC(=O)O)c(C)n2C(=O)c1ccc(Cl)cc1`, the call (in [1]; in [2]; in assay [3]; in [4]; in assay [5]; with BCL2L11 (gene 10018)) was inactive. Also, the compound was called inactive in [7] and in [8].
On to `C=CCOC(=O)c1ccccc1C(=O)OCC=C`, for which the result (in assay [1]; in [3]; in assay [4]; in assay [5]; with BCL2L11 (gene 10018); in assay [7]) was inactive. Moreover, the outcome in assay [8] was inactive.
As for `CN[C@H]1CC[C@@H](c2ccc(Cl)c(Cl)c2)c2ccc(S(N)(=O)=O)cc21`, the AC50 in [1] was 5.79 µM (active); in [3], 82.6 µM (active); in assay [5] it was 23.8 µM (active). The outcome (in assay [4]; with BCL2L11 (gene 10018); in assay [7]; in assay [8]) was inactive.
With `OC[C@@H](O)[C@@H](O)[C@H](O)[C@H](O)CO`, the result (in [1]; in assay [3]; in assay [4]; in assay [5]; with BCL2L11 (gene 10018); in assay [6]) was inactive. For the same compound, the result in [8] was inactive.
`CCc1c(C(=O)NN2CCCCC2)nn(-c2ccc(Cl)cc2Cl)c1-c1ccc(Br)cc1`: the AC50 was 12.3 µM (active) in assay [1]; 27.3 µM (active) in assay [3]; 25.1 µM (active) in assay [5]; 7.59 µM (active) with BCL2L11 (gene 10018); 20 µM (active) in [7]. For the same compound, the outcome in [4] and in assay [8] was inactive.
With `CC(=O)OCCOCCOCCOC(C)=O`, the outcome (in assay [1]; in assay [2]; in assay [3]; in [4]; in assay [5]; in the assay with BCL2L11 (gene 10018)) was inactive. In assay [8], the call was inactive.
For `CCCCC(CC)COC(=O)CC(C(=O)OCC(CC)CCCC)S(=O)(=O)O` (configuration not stated), the compound was classed as inactive (in [1]; in assay [3]; in [5]; with BCL2L11 (gene 10018); in assay [7]). The AC50 is 81.6 µM (active) in assay [4] and 50 µM (active) in assay [8].

Values taken from PubChem BioAssay (EPA / NIEHS).
